Results filed as inconclusive are left out. Unmarked numbers belong to inactive results. Activity calls are given as the source filed them. Calls come from the whole dose curve; as a rule, active = well fitted curve in the direction sought with a large enough effect in the repeat runs; inconclusive = weak or mixed curves; inactive = no such curve, though single readings can be large; an effect the other way counts as inactive or inconclusive.
Target: Cytochrome P450 2D6 (Homo sapiens) (UniProt P10635)
Assay: Cytochrome P450 family 2 subfamily D member 6 (CYP2D6) small molecule antagonists: luciferase biochemical (cell-free) qHTS assay (AID 1645840)
Conditions: P450-Glo CYP2D6 enzyme, luciferin luminescence, 1 h; series mostly up to 57.4 µM; activity change, negative = inhibition: at the top concentration
Outline: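 P450-Glo CYP2D6 system: proluciferin substrate converted by enzyme to luciferin, read by luminescence proportional to activity. Enzyme-substrate mix with compound 10 min at room temperature, then NADPH regeneration 1 h before detection reagent.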
% is set by controls: 0 for no effect and ±100 for the full control effect; potency is the fitted concentration of half-maximal effect.
Note: nearly all actives have a fitted effect of over 55% in size.

Sequence of Cytochrome P450 2D6 (Homo sapiens) (P10635 whole entry, looked up): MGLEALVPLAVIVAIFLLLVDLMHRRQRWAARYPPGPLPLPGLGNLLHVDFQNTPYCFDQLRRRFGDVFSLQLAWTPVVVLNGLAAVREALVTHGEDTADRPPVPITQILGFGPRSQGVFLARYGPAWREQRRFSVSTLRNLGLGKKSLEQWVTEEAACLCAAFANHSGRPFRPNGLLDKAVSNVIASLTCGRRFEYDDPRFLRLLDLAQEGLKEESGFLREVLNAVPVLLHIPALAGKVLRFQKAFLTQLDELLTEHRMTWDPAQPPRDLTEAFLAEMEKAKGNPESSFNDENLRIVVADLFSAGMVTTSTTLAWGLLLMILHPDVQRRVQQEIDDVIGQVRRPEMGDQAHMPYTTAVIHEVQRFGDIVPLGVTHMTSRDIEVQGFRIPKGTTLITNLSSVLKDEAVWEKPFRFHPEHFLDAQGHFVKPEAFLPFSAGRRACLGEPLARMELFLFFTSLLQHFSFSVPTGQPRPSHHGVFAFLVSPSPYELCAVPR

Row | Structure (SMILES) | activity change, negative = inhibition [%] | Potency
1 | Cn1cc(S(C)=O)c(=O)c2ccc(F)cc21 (centres undefined) | 7.21 | 
2 | Oc1cccc2[nH]ccc12 |  | 15.5 µM (active)
3 | CCCCC/C=C\C/C=C\CCCCCCCC(=O)NC(C)c1ccccc1 (centres undefined) |  | 3.89 µM (active)
4 | C/C(=N\O)[C@@H](C)NCC(C)(C)CN[C@H](C)/C(C)=N/O | -15.6 | 
5 | CCCOc1ccc2c(c1)CC[C@@H]1[C@@H]2CC[C@]2(C)C(OC)CC[C@@H]12 (some centres undefined) |  | 15.5 µM (active)
6 | O=C(CCC1CCN(Cc2ccccc2)CC1)c1ccc2c(c1)NCCCC2 |  | 9.77 µM (active)
7 | O=[N+]([O-])c1cncn1CCN1CCOCC1 | -1.12 | 
8 | CCN(CC)CCOc1ccc(/C(=C(\Cl)c2ccccc2)c2ccccc2)cc1 |  | 1.38 µM (active)
9 | OCc1c[nH]c2ccccc12 |  | 25.2 µM (active)
10 | COC(=O)C1=C(C)NC(C)=C(C(=O)OCCc2ccc(N3CCN(C(c4ccccc4)c4ccccc4)CC3)cc2)C1c1cccc([N+](=O)[O-])c1 (centres undefined) | 6.95 | 
11 | CCCN(CCC)C(=O)C(CCC(=O)OCCCN1CCN(CCOC(=O)Cc2c(C)n(C(=O)c3ccc(Cl)cc3)c3ccc(OC)cc23)CC1)NC(=O)c1ccccc1 (centres undefined) |  | 7.76 µM (active)
12 | C[C@@H](O[C@H]1OCCN(Cc2n[nH]c(=O)[nH]2)[C@H]1c1ccc(F)cc1)c1cc(C(F)(F)F)cc(C(F)(F)F)c1 |  | 20.4 µM (active)
13 | Brc1ccccc1-c1ccccc1 |  | inactive
14 | O=C1Nc2ccccc2C1(c1ccc(O)cc1)c1ccc(O)cc1 |  | 19.5 µM (active)
15 | Nc1cc(C(F)(F)F)ccc1S |  | 15.5 µM (active)
16 | Oc1ccc(CCNCCCCCCNCCc2ccccc2)cc1O |  | 24.5 µM (active)
17 | Cc1ccc(CCn2c3c(c4cc(Cl)ccc42)CN(C)CC3)cn1 |  | 2.19 µM (active)
18 | CN(C)CCOC1=Cc2ccccc2Sc2ccc(Cl)cc21 |  | 1.1 µM (active)
19 | O=P(O)(O)OCC(O)CO (centres undefined) | 7.59 | 
20 | CC(=O)N(c1onc(C)c1C)S(=O)(=O)c1ccc(N)cc1 | -15.8 | 
21 | NC(=O)NS(=O)(=O)c1ccc(Cl)cc1 | -9.38 | 
22 | COC(=O)c1cc(S(N)(=O)=O)ccc1OC | -0.292 | 
23 | CC(=O)O[C@@H]1CC2C3CCc4cc(OC(=O)c5ccccc5)ccc4C3CCC2(C)[C@H]1OC(C)=O (some centres undefined) | 4.33 | 
24 | COc1cc(S(N)(=O)=O)cc(C(=O)O)c1OC | 2.65 | 
25 | C/C(=C(/OCCOc1ccc(Cl)cc1)c1ccc(Cl)cc1Cl)n1ccnc1 |  | 0.871 µM (active)
26 | COC(=O)/C=C\C(=O)OC | 5.8 | 
27 | C[C@@H](C1=C(CCN(C)C)Cc2ccccc21)c1ccccn1 |  | 11 µM (active)
28 | CN(C)CCN1CCN(c2cccc(Cl)c2)C1=O |  | 15.5 µM (active)

Target: Cytochrome P450 2C9 (Homo sapiens) (UniProt P11712)
Assay: Cytochrome P450 family 2 subfamily C member 9 (CYP2C9) small molecule antagonists: luciferase biochemical (cell-free) qHTS assay (AID 1645842)
Conditions: P450-Glo CYP2C9 enzyme assay, luciferin luminescence; series mostly up to 57.4 µM; activity change, negative = inhibition: at the top concentration
Outline: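 P450-Glo CYP2C9 system: proluciferin substrate with enzyme in mix containing 0.4% BSA, 10 min at room temperature, then NADPH regeneration solution added and incubated 1 h at 37C. Detection reagent stopped reaction; luminescence read after 20 min as RLU.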

Sequence of Cytochrome P450 2C9 (Homo sapiens) (P11712 whole entry, looked up): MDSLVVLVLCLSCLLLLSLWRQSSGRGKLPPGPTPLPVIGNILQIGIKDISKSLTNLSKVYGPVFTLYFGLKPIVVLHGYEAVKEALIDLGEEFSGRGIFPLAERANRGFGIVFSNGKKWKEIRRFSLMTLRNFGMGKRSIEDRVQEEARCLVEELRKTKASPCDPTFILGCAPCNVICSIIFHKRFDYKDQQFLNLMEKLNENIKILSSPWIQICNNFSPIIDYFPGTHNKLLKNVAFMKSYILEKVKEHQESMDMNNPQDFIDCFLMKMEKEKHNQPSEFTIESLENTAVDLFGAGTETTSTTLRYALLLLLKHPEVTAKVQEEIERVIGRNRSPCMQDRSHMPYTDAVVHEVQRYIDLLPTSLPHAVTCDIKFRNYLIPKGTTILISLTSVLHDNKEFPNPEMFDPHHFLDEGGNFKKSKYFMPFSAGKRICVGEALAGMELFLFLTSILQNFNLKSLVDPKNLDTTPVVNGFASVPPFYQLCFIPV

Row | Structure (SMILES) | activity change, negative = inhibition | Potency
29 | Cn1cc(S(C)=O)c(=O)c2ccc(F)cc21 (centres undefined) | 25.8% | 
30 | CCCCC/C=C\C/C=C\CCCCCCCC(=O)NC(C)c1ccccc1 (centres undefined) |  | 1.55 µM (active)
31 | C/C(=N\O)[C@@H](C)NCC(C)(C)CN[C@H](C)/C(C)=N/O | -11.8% | 
32 | CCCOc1ccc2c(c1)CC[C@@H]1[C@@H]2CC[C@]2(C)C(OC)CC[C@@H]12 (some centres undefined) |  | 19.5 µM (active)
33 | CSc1ccc(/C=C2/C(C)=C(CC(=O)O)c3cc(F)ccc32)cc1 | 1.38% | 
34 | O=C(CCC1CCN(Cc2ccccc2)CC1)c1ccc2c(c1)NCCCC2 | -3.57% | 
35 | O=[N+]([O-])c1cncn1CCN1CCOCC1 | 18.1% | 
36 | CSCC[C@H](NC(=O)[C@H](Cc1c[nH]c2ccccc12)NC(=O)CCNC(=O)OC(C)(C)C)C(=O)N[C@@H](CC(=O)O)C(=O)N[C@@H](Cc1ccccc1)C(N)=O | 10.1% | 
37 | CCCCCCOC(=O)NC(=N)c1ccc(NCc2nc3cc(C(=O)N(CCC(=O)OCC)c4ccccn4)ccc3n2C)cc1 |  | 1.38 µM (active)
38 | OCc1c[nH]c2ccccc12 |  | 7.31 µM (active)
39 | COC(=O)C1=C(C)NC(C)=C(C(=O)OCCc2ccc(N3CCN(C(c4ccccc4)c4ccccc4)CC3)cc2)C1c1cccc([N+](=O)[O-])c1 (centres undefined) |  | 0.55 µM (active)
40 | CCCN(CCC)C(=O)C(CCC(=O)OCCCN1CCN(CCOC(=O)Cc2c(C)n(C(=O)c3ccc(Cl)cc3)c3ccc(OC)cc23)CC1)NC(=O)c1ccccc1 (centres undefined) |  | 3.47 µM (active)
41 | C[C@@H](O[C@H]1OCCN(Cc2n[nH]c(=O)[nH]2)[C@H]1c1ccc(F)cc1)c1cc(C(F)(F)F)cc(C(F)(F)F)c1 |  | 12.1 µM (active)
42 | Brc1ccccc1-c1ccccc1 | 6.5% [at 115 µM] | 
43 | O=C1Nc2ccccc2C1(c1ccc(O)cc1)c1ccc(O)cc1 |  | 4.36 µM (active)
44 | Nc1cc(C(F)(F)F)ccc1S |  | 1.38 µM (active)

Row | Structure (SMILES) | activity change, negative = inhibition | Potency
45 | Oc1ccc(CCNCCCCCCNCCc2ccccc2)cc1O | -8.37% | 
46 | Cc1ccc(CCn2c3c(c4cc(Cl)ccc42)CN(C)CC3)cn1 | 1.12% | 
47 | CN(C)CCOC1=Cc2ccccc2Sc2ccc(Cl)cc21 | -10.6% | 
48 | O=P(O)(O)OCC(O)CO (centres undefined) | 2.32% | 
49 | CC(=O)N(c1onc(C)c1C)S(=O)(=O)c1ccc(N)cc1 | 46.5% | 
50 | NC(=O)NS(=O)(=O)c1ccc(Cl)cc1 | 15.3% | 
51 | COC(=O)c1cc(S(N)(=O)=O)ccc1OC | 77.6% | 
52 | CC(=O)O[C@@H]1CC2C3CCc4cc(OC(=O)c5ccccc5)ccc4C3CCC2(C)[C@H]1OC(C)=O (some centres undefined) | 1.5% | 
53 | COc1cc(S(N)(=O)=O)cc(C(=O)O)c1OC | -0.398% | 
54 | CCOC(=O)[C@H](CCc1ccccc1)N[C@@H](C)C(=O)N(CC(=O)O)C1Cc2ccccc2C1 |  | 19.5 µM (active)
55 | Nc1c(NC/C=C\COc2cc(CN3CCCCC3)ccn2)c(=O)c1=O | -13.2% [at 23.9 µM] | 
56 | C/C(=C(/OCCOc1ccc(Cl)cc1)c1ccc(Cl)cc1Cl)n1ccnc1 |  | 0.55 µM (active)
57 | COC(=O)/C=C\C(=O)OC | 0.705% | 
58 | C[C@@H](C1=C(CCN(C)C)Cc2ccccc21)c1ccccn1 | -0.511% | 
59 | CN(C)CCN1CCN(c2cccc(Cl)c2)C1=O | 0.969% | 

Source: PubChem BioAssay (NCATS)
